Source: PubChem BioAssay (NCATS)
“And” between values parts separate entries of the source, which are not always exact repeats. Equal values may be shown once. Results filed as inconclusive are left out.

Experiment: qHTS Assay for Lipid Storage Modulators (AID 1519)
Conditions: Drosophila S3 cells, BODIPY lipid droplet/cell ratio, laser cytometry; measured here: cell count channel max response; cells loaded with oleic acid
How it was run: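 Cells seeded at 5,000 per well were treated with compounds over a concentration series and loaded with oleic acid (400 uM, as added). Lipid droplet fluorescence (488 nm excitation, 500-530 nm channel) was read by laser-scanning cytometry and normalized to 20 uM Triacsin C.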

| SMILES | max response |
| --- | --- |
| O=C(O)CCC(=O)Nc1ccc(S(=O)(=O)Nc2nccs2)cc1 | 5.61% and 16.3% |
| Oc1c(Cl)cc(Cl)c(Cl)c1Cc1c(O)c(Cl)cc(Cl)c1Cl | 18% |
| c1ccc(CC2=NCCN2)cc1 | -5.46% and 11.2% |
| CN(C)CCC[C@@]1(c2ccc(F)cc2)OCc2cc(C#N)ccc21 | 5.54% and 6.49% |
| COc1ccc(C(=O)c2ccccc2O)c(O)c1 | -10.6% and 8.18% |
| O=C1C(O)=C(O)C(=O)C(O)=C1O | -3.62% and 13.5% |
| NC(=O)c1ccccc1O | 13.3% |
| CCN(CC)CCNC(=O)COc1ccc(OC)cc1 | 7.9% and 27.2% |
| COc1ccc(C(Cl)=C(c2ccc(OC)cc2)c2ccc(OC)cc2)cc1 | -13.4% |
| CC(C)(C)NC[C@H](O)COc1nsnc1N1CCOCC1 | 10% and 1.77% |
| COc1ccc(C(=O)c2ccccc2)c(O)c1 | -14% and -2.88% |
| NC(N)=NCc1cccc(I)c1 | -19.1% |
| CN1CCC[C@@H]1CCO[C@](C)(c1ccccc1)c1ccc(Cl)cc1 | -6.75% |
| O=C(CCCN1CC=C(n2c(=O)[nH]c3ccccc32)CC1)c1ccc(F)cc1 | -13.4% and 7.49% |
| COc1cc(NS(=O)(=O)c2ccc(N)cc2)ncn1 | 0.606% and 6.05% |
| CCCN(CCC)S(=O)(=O)c1ccc(C(=O)O)cc1 | 0.958% and 6.83% |
| CNCCc1ccccn1 | 0.592% and 17.8% |

Same assay, conditions: Drosophila S3 cells, BODIPY lipid droplet/cell ratio, laser cytometry; measured here: lipid channel max response; cells loaded with oleic acid

| SMILES | max response |
| --- | --- |
| O=C(O)CCC(=O)Nc1ccc(S(=O)(=O)Nc2nccs2)cc1 | 3.26% and 28.6% |
| Oc1c(Cl)cc(Cl)c(Cl)c1Cc1c(O)c(Cl)cc(Cl)c1Cl | 27% |
| c1ccc(CC2=NCCN2)cc1 | -4.35% and 15.7% |
| CN(C)CCC[C@@]1(c2ccc(F)cc2)OCc2cc(C#N)ccc21 | 4.25% and 5% |
| COc1ccc(C(=O)c2ccccc2O)c(O)c1 | -18.3% and 15.8% |
| O=C1C(O)=C(O)C(=O)C(O)=C1O | -3.42% and 27.1% |
| NC(=O)c1ccccc1O | 29.8% |
| CCN(CC)CCNC(=O)COc1ccc(OC)cc1 | 4.41% and 33.1% |
| COc1ccc(C(Cl)=C(c2ccc(OC)cc2)c2ccc(OC)cc2)cc1 | -12.3% |
| CC(C)(C)NC[C@H](O)COc1nsnc1N1CCOCC1 | 6.06% and 5.65% |
| COc1ccc(C(=O)c2ccccc2)c(O)c1 | -14.1% and 8.45% |
| NC(N)=NCc1cccc(I)c1 | -12.1% |
| CN1CCC[C@@H]1CCO[C@](C)(c1ccccc1)c1ccc(Cl)cc1 | -13.1% |
| O=C(CCCN1CC=C(n2c(=O)[nH]c3ccccc32)CC1)c1ccc(F)cc1 | -9.23% and 27.6% |
| COc1cc(NS(=O)(=O)c2ccc(N)cc2)ncn1 | 1.51% and 9.04% |
| CCCN(CCC)S(=O)(=O)c1ccc(C(=O)O)cc1 | 0.939% and 10.4% |
| CNCCc1ccccn1 | 1.76% and 22.8% |
